According to PubChem BioAssay AID1347428 (National Center for Advancing Translational Sciences (NCATS), 2020):
Screen size: about 91,000 compounds; about 290 (0.32%) were called active. Not shown: some 7% with an inconclusive outcome. For the sample, actives were picked, then their nearest neighbours and some compounds at random. A number with no mark means an inactive call. Calls come from the whole dose curve; as a rule, active = well fitted inhibition curve with a large enough effect; inconclusive = small, poorly fitted or top-dose-only effect; inactive = no such curve, though single readings can be large or run the other way.

target: Single-stranded DNA cytosine deaminase (Homo sapiens) (UniProt Q9GZX7); assay: Primary qHTS assay for inhibitors of Activation Induced Cytidine Deaminase (AID): AID signal; details: AID deamination FRET fluorescence, UDG-coupled, 4 h; series mostly up to 115 µM; activity change, negative = inhibition: at the top concentration; note: nearly all actives have a fitted effect of over 25% in size
Sequence (Q9GZX7 whole entry, looked up): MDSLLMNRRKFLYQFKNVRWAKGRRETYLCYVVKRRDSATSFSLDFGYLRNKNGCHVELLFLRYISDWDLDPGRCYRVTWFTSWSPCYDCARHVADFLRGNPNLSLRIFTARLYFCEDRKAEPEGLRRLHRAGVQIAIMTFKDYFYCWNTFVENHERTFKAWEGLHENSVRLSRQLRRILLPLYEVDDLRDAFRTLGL
% is set by controls: 0 for no effect and ±100 for the full control effect; potency is the fitted concentration of half-maximal effect.

| SMILES | activity change, negative = inhibition | Potency |
| --- | --- | --- |
| O=C(NCCc1ccc(C(F)(F)F)cc1)c1ccccn1 | -1.76% |  |
| COc1cc(F)ccc1NC(=O)Cc1nn(C)c(=O)c2ccccc12 | -4.44% |  |
| Cc1sc(NC(=O)Cc2ccccc2)c(C#N)c1C | 8.65% |  |
| Cc1cccc2c(=O)c(-c3ccccc3)c(NC(=O)c3ccc([N+](=O)[O-])cc3)oc12 | -3.76% |  |
| O=C(Nc1ccc(Br)cc1)C(c1ccccc1)C1CCCC1 (centres undefined) | 1.06% |  |
| CN(Cc1cccc(C(F)(F)F)c1)C1CCN(C(=O)c2cncc(Br)c2)CC1 | 4.19% |  |
| O=C1SCCC1NC(=O)C(Sc1ccccc1)c1ccccc1 (centres undefined) | -6.8% |  |
| O=C(/C=C/c1cccs1)N1CC=C(c2ccccc2)CC1 | -1.83% |  |
| Cc1cc(C(=O)O)c(C)n1CC(F)(F)F | 3.52% |  |
| CC(C)CCNC(=S)Nc1cccc(C(F)(F)F)c1 | -14% |  |
| C=CCNCc1ccc(CC)cc1 | -3.27% |  |
| CCn1c(CNC(=O)C23CC4CC(CC(C4)C2)C3)nnc1SCC(=O)Nc1ccc(OC)cc1 | -13.2% |  |
| Cc1ccc(NC(=O)Cn2c(=O)c3c(ncn3CC(C)C)n(CC(C)C)c2=O)cc1F | -19.2% |  |
| O=C(NCCc1ccccc1)c1[nH]c2ccccc2c1Cl | 4.63% |  |
| Cc1nnc(SCC(=O)NCc2ccccc2Cl)c2nn(-c3ccccc3)c(C)c12 | 18.6% |  |
| CC(C)CNC(=O)NC1=C(C#N)C(C)(C)Cc2ccccc21 | -1.37% |  |
| CC(C)NS(=O)(=O)c1ccc(C(=O)NCC(=O)O)cc1 | 2.86% |  |
| COc1ccc(-c2csc(N)c2C#N)cc1 | 28.9% |  |
| CCOc1ccc(C(=O)Nc2cc(C(F)(F)F)ccc2Cl)cc1Cl | 3.9% |  |
| Cc1cc(Nc2ccccc2)n2nc(Cc3ccc(Cl)cc3)nc2n1 | -19.8% |  |
| COc1cc(C(=O)Oc2ccc(C(C)=O)cc2)ccc1C | 11.9% |  |
| C[N+](C)(CCCCCC[N+](C)(C)CCCN1C(=O)c2cccc3cccc(c23)C1=O)CCCN1C(=O)c2cccc3cccc(c23)C1=O |  | 4.47 µM (active) |

| SMILES | activity change, negative = inhibition | Potency |
| --- | --- | --- |
| CCCCNC(=O)CSc1c2c(nc3cc(Cl)ccc13)CCCC2 | -17.5% |  |
| COc1ccccc1CN1CCC(CNC(=O)c2cnn(-c3ccccc3Cl)c2C2CCN(C(=O)OC(C)(C)C)CC2)CC1 |  | 44.7 µM (active) |
| CN(Cc1c(F)cccc1Cl)C(=O)c1ccc(NS(C)(=O)=O)cc1 | -4.28% |  |
| CCn1nnc(NC(=O)c2cc3ccccc3cc2OC)n1 | -11.7% |  |
| CCOc1ccc(C(=O)Nc2ccc3nc4c(c(Nc5ccccc5OC)c3c2)CCCC4)cc1 | -3.06% |  |
| Cc1cccc(NC(=O)CSc2nnc(CNC(=O)c3cccc(C)c3)n2-c2ccccc2)c1 | -8.63% |  |
| CCN(CC)C(=S)SC(C(N)=O)c1ccccc1 (centres undefined) | -2.39% |  |
| O=C(O)C1CCN(C(=O)Cn2ccc3c(Br)cccc32)CC1 | 10.4% |  |
| COc1ccccc1-c1cc(=O)c2cc(C)ccc2o1 | -7.1% |  |
| O=C(CSc1nc2c(c(=O)n1CCc1ccccc1)SCC2)Nc1cccc2ccccc12 | -4.61% |  |
| N#CCCc1c(O)ccc2ccccc12 | -3.83% |  |
| Cc1nc2nc(SCC(=O)N(Cc3ccccc3)C(C)C)nn2c(C)c1Cc1ccccc1Cl |  | 22.4 µM (active) |
| COc1cccc(CN(C)S(=O)(=O)c2cnn(C)c2)c1OC | -0.162% |  |
| CCNCc1ccccc1C(F)(F)F | -1.7% |  |
| CCCc1cc(=O)oc2cc(OS(=O)(=O)c3cccc(C#N)c3)ccc12 | -6.87% |  |
| COc1cc(/C=C2/NC(=O)NC2=O)cc(I)c1OCC(=O)O | 9.59% |  |
| Cc1ccc2[nH]c(=S)nc(-c3ccccc3)c2c1 | -5.12% |  |
| CC(C)c1ccc(Cn2c(COc3ccccc3)nc3ccccc32)cc1 | -27.4% |  |
| Cc1cc2c(cc1C)NC(CC(=O)Nc1ccc(C(F)(F)F)cc1)C(=O)N2 (centres undefined) | 5.04% |  |
| CCCCCOC(=O)CSc1nc2c(c(=O)[nH]c(=O)n2C)n1CCC | -11.6% |  |
| CC(C)NC(=O)C1CCC(Cn2c(=O)c3sccc3n(Cc3ccc(F)cc3)c2=O)CC1 (centres undefined) | -4.59% |  |
| NC(=O)NNC(=S)Nc1ccc(SC(F)F)cc1 | -2.65% |  |

| SMILES | activity change, negative = inhibition | Potency |
| --- | --- | --- |
| CC(=O)c1ccc(NC(=O)NCCCN(C)CC(F)(F)F)cc1 | 7.31% |  |
| O=C(NCc1ccc(F)cc1)NC1CC1 | 10.1% |  |
| CN(C)S(=O)(=O)c1ccc(NC(=O)COc2ccc3cc(Br)ccc3c2)cc1 | 0.34% |  |
| COc1cc(CN(C(=S)NCC(=O)NCc2ccccc2Cl)C2CCCC2)cc(OC)c1OC | -11.1% |  |
| COc1cc(C2CC(=O)Nc3nc(-c4ccccc4)[nH]c(=O)c32)ccc1OCc1ccc(F)cc1 (centres undefined) | -1.85% |  |
| C(=C\c1ccccc1)/CNC1CC1 | -7.64% |  |
| Cc1ccccc1/C=C1\CCc2ccccc2C1=O | -12.2% |  |
| COc1cc(C(=O)Nc2ccc(C(=O)O)cc2)c2ccccc2n1 | -14.4% |  |
| CCOc1ccccc1C(=O)NCc1ccc2c(c1)CCN2C(=O)c1ccc(F)cc1 | -1.92% |  |
| CCOC(=O)c1ccc(NC(=O)CCn2cnnn2)cc1 | 0.636% |  |
| Cc1c(Cl)cccc1NC(=O)C1CCCN(C(=O)c2cnn(-c3ccccc3)c2-n2cccc2)C1 (centres undefined) |  | 22.4 µM (active) |
| Cc1ccc(CNC(=O)c2scnc2C)cn1 | -0.773% |  |
| Cn1nc(C(F)(F)F)c(Cl)c1C(=O)NC1CCCC1 | 0.508% |  |
| CCN(C(=O)C1CCN(c2nc3ccccc3o2)CC1)c1ccc(F)c(F)c1 | -14% |  |
| O=C(CCCOC(=O)c1cc(Cl)ccc1[N+](=O)[O-])c1ccc(Br)cc1 | 0.291% |  |
| CC1CCc2cc(F)ccc2N1C(=O)C1(C)CC1(Br)Br (centres undefined) | -6.2% |  |
| CCn1c(SCC(=O)N2CCc3ccccc32)nnc1C(C)NC(=O)c1ccccc1F (centres undefined) | -8.1% |  |
| CCCCNC(=O)Nc1ccccc1CC(N)=O | -1.59% |  |
| Cc1ccc(-c2cc3ccccc3n2C)cc1 | 39.1% |  |
| CCCCOc1ccc(C(=O)N2CC(=O)Nc3ccc(Br)cc3C2c2ccc(F)cc2)cc1 (centres undefined) |  | 35.5 µM (active) |
| COc1cccc(N=C2NN=C(c3ccc4c(c3)CC(C)N4S(C)(=O)=O)CS2)c1 (centres undefined) | 21.3% |  |
| COc1ccccc1N1CCN(CCCNC(=O)c2cnn(-c3ccccc3Cl)c2C2CCN(C(=O)OC(C)(C)C)CC2)CC1 | -26.5% |  |

| SMILES | activity change, negative = inhibition | Potency |
| --- | --- | --- |
| O=C(CCCCC(=O)OCC(=O)c1ccc(Br)cc1)OCC(=O)c1ccc(Br)cc1 | 19.4% |  |
| Cc1ccccc1C(C)NC(=O)c1cc(-c2ccccc2)n[nH]1 (centres undefined) | -6.39% |  |
| CC(=O)Oc1c(Cl)cc(Cl)cc1Sc1cc(Cl)cc(Cl)c1OC(C)=O | -6.63% |  |
| O=C(NC(c1ccccc1)c1ccccn1)c1cc[n+]([O-])cc1 (centres undefined) | 5.75% |  |
| COc1ccc(NC(=O)Cn2cc(C(=O)c3ccncc3)c(=O)c3cc(C)ccc32)cc1Cl | 20.6% |  |
| O=C(O)c1ccc(-c2ccccc2)cc1C(=O)O | 4.53% |  |
| CCn1c(C)cc(/C=C(\C#N)c2ccc(Br)cc2)c1C | -17% |  |
| Cc1cc(-c2noc(COc3ccc(I)cc3)n2)c2ccccc2n1 | -15.1% |  |
| CCCCCCCCc1cnc(-c2ccc(O)cc2)nc1 | 2.8% |  |
| O=[N+]([O-])c1ccc2nc(Cl)ccc2c1 | 20% |  |
| CCCCn1nc(C(=O)Nc2cccc(C(=O)NC3CC3)c2)c2ccccc2c1=O | 0.862% |  |
| COC(=O)c1ccc(C(=O)OC(C)C(=O)C23CC4CC(CC(C4)C2)C3)cc1 (centres undefined) | -5.4% |  |
| O=C(Nc1ccc2nc(N3CCCC3)sc2c1)c1ccc(F)cc1 | 2.27% |  |
| Cc1cc(C(C)(C)C)cc(C)c1CS(=O)Cc1ccc(F)cc1 (centres undefined) | -27.6% |  |
| CCn1c(SCC(=O)c2ccc(Cl)cc2Cl)nnc1-c1cnccn1 | -7.85% |  |
| O=C(C1CCC(Cn2c(=O)c3sccc3n(Cc3ccccc3F)c2=O)CC1)N1CCCCC1 (centres undefined) |  | 25.1 µM (active) |
| O=C(O)c1ccc(I)c(Br)c1 | -4.24% |  |
| O=C1c2ccccc2C(=Cc2ccc(Cl)cc2)c2ccccc21 | -10.6% |  |
| Cc1ccc(S(=O)(=O)NC(C)c2cccs2)cc1 (centres undefined) | 2.96% |  |
| N#C/C(=C/c1cccc([N+](=O)[O-])c1)c1ccc(C(F)(F)F)cn1 | -16.6% |  |
| O=C(c1cc2ccccc2o1)c1ccc(F)cc1F | -2.04% |  |
| O=C(O)CCCC(=O)N1CCN(c2ccc(Cl)c(Cl)c2)CC1 | -1.12% |  |

| SMILES | activity change, negative = inhibition | Potency |
| --- | --- | --- |
| Cc1ccc(NC(=O)CCc2nc3cc(Cl)ccc3n(CC(C)C)c2=O)cc1 | 1.54% |  |
| COc1ccc(-c2cc(COC(=O)Cc3cccc(F)c3)on2)cc1 | 3.81% |  |
| CC(C)c1ccc(NC(=O)CSc2nc3ncc(Cl)cc3[nH]2)cc1 | -2.2% |  |
| Cc1nn(CC(=O)N(CC2CCOC2)C2CC2)c(=O)c2ccccc12 (centres undefined) | 1.88% |  |
| Cc1nn(CCC(=O)Nc2c(Cl)cccc2Cl)c(=O)c(C#N)c1C | 14.8% |  |
| CCc1nc2ccccc2c(NC(=O)CN(CC)CC)c1C | 2.75% |  |
| CCCn1c2ccccc2c2cnn(CC(=O)NCCCOC(C)C)c(=O)c21 | 7.63% |  |
| Cc1cc(NC(=O)c2ccc(F)cc2F)n(CCC#N)n1 | 2.66% |  |
| Cn1c(=O)n(Cc2ccccc2)c(=O)c2c1nc(NCc1ccccc1)n2Cc1ccccc1 | -8.97% |  |
| N#Cc1ncn(CCC(=O)Nc2ccc(F)c(F)c2)n1 |  | 14.1 µM (active) |
| COCCn1cnnc1SC(C)C(=O)c1ccc(F)cc1 (centres undefined) | 3.25% |  |
| Cc1ccc(CC(=O)NC2(C)CCCc3ccccc32)cc1 (centres undefined) | 0.195% |  |
| CCCCNc1oc(/C=C/c2ccc(OCC)cc2)nc1C#N | -4.06% |  |
| Cc1cc(O)c2c(C)c(CC(=O)Nc3nc4ccccc4[nH]3)c(=O)oc2c1 | 1.17% |  |
| CCN(C)Cc1cccc(CNC(=O)NC2CC2)c1 | -3.88% |  |
| COc1ccc(-c2nnc(SCCOc3ccc(Cl)cc3Cl)n2C(C)C)cc1 | -26.6% |  |
| COc1ccc(OC)c(CNC(=O)c2scnc2C)c1 | 10.7% |  |
| CC(=O)N1CCC(C(=O)Nc2ccc(Br)cc2)CC1 | -1.32% |  |
| CCCCn1c(N2CCN(CCc3ccccc3)CC2)nc2c1c(=O)[nH]c(=O)n2C | -4.37% |  |
| O=C(Nc1c(N2CCCC2)c2ccccc2oc1=O)c1ccc(Br)o1 | 4.68% |  |
| CCn1c(SC(C)c2nnc(-c3ccccc3)o2)nc2ccccc2c1=O (centres undefined) | -21% |  |
